The results in this text go back to PubChem BioAssay.

“And” between values parts separate entries of the source, which are not always exact repeats. Identical values can stand only once. The source made the active and inactive calls.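 How the source made its calls, unless noted: active means inhibition at or above 50% relative to wild type and mutant plate controls; inactive means inhibition below 50%.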

Test [1] in a line: inhibitors of TNFa-induced NFkB p65 translocation, primary screen, imaging, HUVEC, MLSMR starter and 10KST1 sets (AID 438;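 active means inhibition above 20% together with a positive visual image hit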;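 further: compound added about 3h40 before a 20 min TNFalpha stimulation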;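 on inhibition: signal is the nuclear over cytoplasmic p65 intensity ratio per well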). The note with it: HUVEC TNFa-induced p65 nuclear translocation; cell count: measured here: nuclei count (cytotoxicity indicator), at 2.08 µM unless noted; inhibition: at 2 µM, stronger effect = higher value unless noted.
Test [2] in a line: inhibitors of mutant huntingtin aggregation, primary screen, imaging, exon1htt(103Q)mCFP cells, high-content imaging (AID 483;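 active means visual image review flags a hit and inhibition of aggregation exceeds 20%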;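 further: compound exposure lasted 3 days before fixation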;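 on nuclei count: percent of the per-plate median nuclei count of sample wells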). The note with it: exon1htt(103Q)mCFP cell line, aggregate imaging, at 2 µM; inhibition of aggregation: stronger effect = higher value; nuclei count: measured here: cell count, toxicity.
Test [3] is described as follows: inhibitors of E-selectin induction by TNFa, primary screen, imaging, HUVEC, immunofluorescence, MLSMR starter and 10KST1 sets (AID 487;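 active means visually confirmed hit in the image check and inhibition above 20%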;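 on inhibition: signal is fraction of cell area covered by stained E-selectin grains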;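 on nuclei count: 100% = median nuclei count of all wells on the same plate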). The note with it: HUVEC TNFalpha-induced E-selectin immunofluorescence imaging, at 2 µM; inhibition: stronger effect = higher value; nuclei count: measured here: cell number, toxicity.
Test [4] can be described thus: DUSP6 inhibitors restoring Erk phosphorylation by chemical complementation, primary imaging in DUSP6-transfected HeLa (AID 609;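 active means compounds giving at least 50% inhibition in the cell-based MKP-3 phosphatase rescue imaging test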;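 on inhibition: phospho-Erk level distribution per well compared with pooled transfected vehicle control wells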). The note with it: HeLa MKP-3 transfected, phospho-Erk imaging KS statistic, at 10 µM.
Test [5] concerns the target Dual specificity protein phosphatase 6 (Homo sapiens) (UniProt Q16828). The description is as above. The note with it: HeLa MKP-3 transfected, phospho-Erk imaging KS statistic, at 10 µM, stronger effect = higher value.
Test [6] has as its target Voltage-gated potassium channel subunit beta-2 (Rattus norvegicus) (UniProt P62483). In words: KvBeta enzyme negative modulators, primary screen, biochemical, NADPH fluorescence (AID 622;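 active means fluorescence slope higher than the sample average by over 3 SD, cut at about -0.22 in these data, passing the limit was not always enough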;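 further: slope of raw intensity against log time taken from 70 to 1610 s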). The note with it: recombinant KvBeta, 4-cyanobenzaldehyde reduction, at 10 µM, stronger effect = higher value.
Test [7] shares this target. In words: KvBeta positive modulators, primary screen, biochemical, NADPH fluorescence (AID 623;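 active means NADPH fluorescence slope more negative than the mean of all samples by about 3 SD, 99.7% confidence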;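 further: fluorescence intensity change per second fitted from 20 to 320 s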). The note with it: Recombinant KvBeta, NADPH fluorescence decrease slope, 10 min; at 10 µM; stronger effect = lower value.
Test [8] addresses Alpha-2C adrenergic receptor (Homo sapiens) (UniProt P18825). Put plainly: modulators of alpha2C/GIRK thallium flux, primary screen, cell-based, HEK293 alpha2C/GIRK1/2 (AID 624;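 active means fluorescence slope after compound addition differing from the mean of all screened samples at 99.7% confidence, in either direction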;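 further: slope of fluorescence ratio to pre-addition baseline per second over 15 to 24 s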). The note with it: thallium flux BTC fluorescence, at 10 µM, actives lie on both sides.
Test [9] can be described thus: inhibitors of larval lipid processing in zebrafish, primary screen, whole organism, PED6 fluorescence, gall bladder and intestine (AID 686;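 active means a full or partial loss of lipid-probe fluorescence in the fish gall bladder, intestine or both, judged by eye; inactive means no fluorescence loss, or compound toxic to the fish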;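 further: larvae 5 to 7 days old with five fish per well; signal comes from phospholipase A2 cleavage of quenched PED6 carried via bile; overnight exposure to compound and PED6 before scoring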). The note with it: Zebrafish larvae PED6 lipid processing, fluorescence scoring.
The nature of test [10]: inhibitors of Chlamydomonas gravitaxis, primary screen, whole organism, Chlamydomonas reinhardtii, WT vs cilia-less mutant, absorbance, 96-well (AID 463189).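 Further: 0% = wild type cc124 cells in DMSO and 100% = ciliumless bld1 mutant cells.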 The note with it: OD600 absorbance, 2 days, at 10 µM, stronger effect = higher value.
Test [11] can be described thus: inhibitors of Sendai virus-induced IRF3 signaling, primary screen, TLR/RLR signaling modifier project, cell-based, Sendai virus stimulus, luciferase, 10K MLSCN set (AID 602276;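 active means inhibition at or above 50% at 10 µM; inactive means inhibition below 50%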;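 further: firefly luciferase from ISG56 promoter only with Renilla not read in this screen; 0% = Sendai virus plus DMSO and 100% = medium plus DMSO without virus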). The note with it: HEK293 RL24 IRF3 luciferase reporter, at 10 µM, stronger effect = higher value. For orientation: In a reporter assay the amount or activity of a reporter protein is the signal.
The nature of test [12]: inhibitors of poly I:C-induced TLR3 signaling, primary screen, cell-based, poly I:C stimulus, luciferase, 10K MLSCN set (AID 602277;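 active means inhibition of the reporter signal at or above 50%; inactive means inhibition below 50%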). The note with it: HEK293-TLR3 RL24 IRF3 luciferase reporter, at 10 µM, stronger effect = higher value.
Setting [13] is: measured here: cell density z-score.
The mark [14] stands for this setting: measured here: nuclear c-Myc green intensity z-score.
Setting [15] is: measured here: nuclear pErk red intensity z-score, stronger effect = higher value.

Sequence of Dual specificity protein phosphatase 6 (Homo sapiens) (Q16828 whole entry, looked up): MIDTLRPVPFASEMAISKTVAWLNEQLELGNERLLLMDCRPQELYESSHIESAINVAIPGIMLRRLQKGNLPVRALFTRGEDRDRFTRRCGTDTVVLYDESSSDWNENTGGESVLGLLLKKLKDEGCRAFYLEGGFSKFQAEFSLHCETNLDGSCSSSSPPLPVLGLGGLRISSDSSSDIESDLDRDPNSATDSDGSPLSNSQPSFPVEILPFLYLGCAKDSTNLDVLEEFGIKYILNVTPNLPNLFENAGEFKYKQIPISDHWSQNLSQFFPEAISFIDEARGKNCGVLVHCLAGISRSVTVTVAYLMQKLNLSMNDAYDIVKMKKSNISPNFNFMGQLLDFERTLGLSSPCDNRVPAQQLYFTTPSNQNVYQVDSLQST
Sequence of Alpha-2C adrenergic receptor (Homo sapiens) (P18825 whole entry, looked up): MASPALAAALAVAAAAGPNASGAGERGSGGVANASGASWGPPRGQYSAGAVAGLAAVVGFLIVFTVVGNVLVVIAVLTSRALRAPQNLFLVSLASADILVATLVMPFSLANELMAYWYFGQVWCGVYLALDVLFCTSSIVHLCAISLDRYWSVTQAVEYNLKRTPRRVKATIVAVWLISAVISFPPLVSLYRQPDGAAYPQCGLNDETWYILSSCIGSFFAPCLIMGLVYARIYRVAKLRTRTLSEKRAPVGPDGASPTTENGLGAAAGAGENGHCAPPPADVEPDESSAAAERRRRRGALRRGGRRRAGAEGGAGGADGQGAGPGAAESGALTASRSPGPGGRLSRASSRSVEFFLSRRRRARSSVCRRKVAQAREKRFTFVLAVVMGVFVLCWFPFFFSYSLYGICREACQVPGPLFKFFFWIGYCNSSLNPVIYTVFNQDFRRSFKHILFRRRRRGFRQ
Sequence of Voltage-gated potassium channel subunit beta-2 (Rattus norvegicus) (P62483 whole entry, looked up): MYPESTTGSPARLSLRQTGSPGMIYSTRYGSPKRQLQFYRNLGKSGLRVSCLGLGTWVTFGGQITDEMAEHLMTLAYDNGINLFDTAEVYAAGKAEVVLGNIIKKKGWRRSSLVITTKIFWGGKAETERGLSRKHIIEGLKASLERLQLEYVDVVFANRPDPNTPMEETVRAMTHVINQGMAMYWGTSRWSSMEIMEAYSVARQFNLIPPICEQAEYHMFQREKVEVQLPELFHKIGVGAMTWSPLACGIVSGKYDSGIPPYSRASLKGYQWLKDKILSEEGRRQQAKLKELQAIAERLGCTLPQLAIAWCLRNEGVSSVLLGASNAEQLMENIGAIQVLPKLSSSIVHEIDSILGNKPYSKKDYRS

The inhibition is the drop in the measured response relative to a control, in per cent. As for `CC(C)C(=O)N1CCN(CCN=Cc2c(O)n(C)c(=O)n(C)c2=O)CC1`, the cell count in test [1] is 517. Besides, the inhibition in test [1] is -3.1% (inactive); in [3] it was -78.2% (inactive); in test [5], 1.9e-07% (inactive); in test [10], 33.6% (inactive); in [11] it was -6.82% (inactive); in [12] it was -2.86% (inactive). In addition, the inhibition of aggregation in test [2] is -28.7% (inactive). For the same compound, the figures for the nuclei count in [2] and in test [3] were 138% and 112%, respectively. Moreover, the z-score in test [4] (setting [13]) is 0.289; in test [4] (setting [14]) it was -1.08; in test [4] (setting [15]) it was 0.644. For the same compound, in test [6], the fluorescence slope was -0.5 (inactive). Also, in [7], the NADPH fluorescence slope was -3.4e-05 (inactive). The slope in test [8] was 0.00563 (inactive). The result in test [9] was inactive.
The compound `CC(C)[C@H]1C(=O)N2CCC[C@H]2[C@]2(O)O[C@](NC(=O)[C@@H]3C=C4c5cccc6[nH]cc(c56)C[C@H]4N(C)C3)(C(C)C)C(=O)N12` showed a cell count in [1] of 501. The inhibition in test [1] is 1.6% (inactive); in [3], -84.6% (inactive); in [5] it was 3.59% (inactive); in [10] it was 13.5% (inactive); in test [11], 10.2% (inactive); in test [12] it was 18.2% (inactive). Moreover, the inhibition of aggregation in test [2] is -14% (inactive). Besides, the nuclei count in test [2] turned out to be 110%; in test [3] it was 122%. The z-score was -1.33 in [4] (setting [13]), -1 in test [4] (setting [14]) and 0.393 in test [4] (setting [15]). Further, the fluorescence slope in [6] was -0.451 (inactive). The NADPH fluorescence slope in [7] was -1.8e-05 (inactive). Further, the slope in test [8] is 0.0044 (inactive).
With `COP(=O)(OC)C(O)C(Cl)(Cl)Cl` (stereo not drawn), the cell count in test [1] was 659. In addition, the inhibition in [1] is 4.7% (inactive); in test [3], -58.1% (inactive); in test [5], 23.4% (inactive); in test [10] it was 12.4% (inactive); in [11] it was 17.5% (inactive); in test [12], 39.8% (inactive). The inhibition of aggregation in [2] is -21.7% (inactive). The nuclei count in test [2] came out at 104%; in test [3], 126%. In addition, the z-score in [4] (setting [13]) is -0.465; in [4] (setting [14]), 1.59; in test [4] (setting [15]) it was 0.972. In addition, the fluorescence slope in test [6] is -0.462 (inactive). Besides, the NADPH fluorescence slope in test [7] was -6e-05 (inactive). Besides, in test [8], the slope was 0.00473 (inactive). Moreover, the compound was called inactive in test [9].
Compound `CC(C)[C@@]1(NC(=O)[C@@H]2C[C@@H]3c4cccc5[nH]cc(c45)C[C@H]3N(C)C2)O[C@@]2(O)[C@@H]3CCCN3C(=O)[C@H](Cc3ccccc3)N2C1=O` had a cell count in test [1] of 640. Also, the inhibition in test [1] was 11.1% (inactive); in test [3], -79.8% (inactive); in test [5] it was -0.828% (inactive); in [10], -5.54% (inactive) and 15.7% (inactive); in test [11], 3.2% (inactive); in test [12], 36.1% (inactive). Moreover, the inhibition of aggregation in [2] is 20.4% (inactive). Besides, the results for the nuclei count in [2] and in [3] were 90.4% and 113%, respectively. The z-score in test [4] (setting [13]) was -0.842; in test [4] (setting [14]) it was -0.876; in [4] (setting [15]), 1.64. Further, in test [6], the fluorescence slope is -0.47 (inactive). Further, in [7], the NADPH fluorescence slope was -3.7e-05 (inactive). In addition, the slope in test [8] was 0.00471 (inactive).
As for `CN1[C@@H]2CC[C@H]1CC(OC(=O)C1C=Nc3ccccc31)C2` (stereo partly drawn), the cell count in test [1] worked out at 619. Also, the inhibition in test [1] was 0.8% (inactive); in test [3], -33.8% (inactive); in [5], 8% (inactive); in [10], -4.66% (inactive); in test [11], -81.8% (inactive); in [12] it was 52.8% (active). The inhibition of aggregation in [2] was -36% (inactive). The nuclei count in test [2] amounted to 99.6%; in test [3], 116%. Besides, the z-score was -1.01 in test [4] (setting [13]), -0.312 in test [4] (setting [14]) and 0.0205 in test [4] (setting [15]). Further, the fluorescence slope in test [6] was -0.448 (inactive). The NADPH fluorescence slope in [7] is -6.1e-05 (inactive). Also, in test [8], the slope was 0.00567 (inactive). Further, the result in test [9] was inactive.
In turn, `O=C(O)CCCc1ccc(N(CCCl)CCCl)cc1` showed a cell count in test [1] of 498. The inhibition was -7.2% (inactive) in test [1]; -70% (inactive) in [3]; 12.4% (inactive) in test [5]; 5.31% (inactive) and 14% (inactive) in test [10]; -6.04% (inactive) in test [11]; -10.8% (inactive) in test [12]. Also, the inhibition of aggregation in [2] is 4.2% (inactive). Further, the nuclei count in [2] is 94.5%; in test [3] it was 127%. Besides, the z-score in test [4] (setting [13]) was 0.122; in test [4] (setting [14]), -0.24; in test [4] (setting [15]), -0.885. In addition, in [6], the fluorescence slope was -0.493 (inactive). Further, the NADPH fluorescence slope in test [7] was -0.000123 (inactive). In test [8], the slope was 0.00534 (inactive).
In [1], `CCCCCCn1c(O)c(C=NC2CCN(Cc3ccccc3)CC2)c(=O)[nH]c1=O` returned a cell count of 592. For the same compound, the inhibition in test [1] is -3.3% (inactive); in test [3], -34.2% (inactive); in test [5], 19.3% (inactive); in test [10], 25.8% (inactive); in test [11], 11.7% (inactive); in test [12], -13.6% (inactive). The inhibition of aggregation in test [2] was -17.9% (inactive). Also, the nuclei count came to 112% in test [2] and 131% in [3]. Moreover, the z-score in test [4] (setting [13]) was 2; in test [4] (setting [14]) it was -0.0485; in test [4] (setting [15]) it was 0.697. Also, the fluorescence slope in test [6] is -0.332 (inactive). Further, the NADPH fluorescence slope in test [7] is -2.2e-05 (inactive). In addition, the slope in test [8] was 0.0054 (inactive). Further, the compound was called inactive in test [9].
In turn, `C[C@H]1CCCC(=O)CCCCCc2cc(O)cc(O)c2C(=O)O1` returned a cell count in [1] of 593. The inhibition in test [1] was -6.9% (inactive); in [3], -84.5% (inactive); in [5] it was 29.1% (inactive); in test [10] it was -7.02% (inactive); in [11] it was -0.827% (inactive); in test [12], 16.9% (inactive). Further, the inhibition of aggregation in test [2] is 2.6% (inactive). The figures for the nuclei count in test [2] and in test [3] were 82.4% and 116%, respectively. Also, the z-score in test [4] (setting [13]) is 1.09; in [4] (setting [14]), -0.366; in test [4] (setting [15]), -0.0362. The fluorescence slope in test [6] was -0.439 (inactive). The NADPH fluorescence slope in [7] is 2.4e-05 (inactive). In addition, the slope in [8] is 0.00367 (inactive). Besides, in [9], the compound was called inactive.
As to `CCOC(=O)[C@@]1(C#N)[C@@H]2C=CC(C(N)=O)=CN2[C@@H](C(N)=O)[C@@H]1c1cccc(Cl)c1`, in test [1], the cell count amounted to 359. For the same compound, the inhibition in test [1] is -11.1% (inactive); in test [3], -137% (inactive); in test [5] it was 11.4% (inactive); in test [10], 24.1% (inactive). Besides, the nuclei count in test [3] worked out at 133%. Moreover, the z-score in [4] (setting [13]) is 1.68; in [4] (setting [14]) it was -1.47; in test [4] (setting [15]) it was -0.2. Also, in [6], the fluorescence slope is -0.368 (inactive). Moreover, in test [7], the NADPH fluorescence slope is -1e-05 (inactive). Moreover, the slope in test [8] is 0.00498 (inactive). Also, in test [9], the outcome was inactive.
In test [1], `CC(CCc1ccccc1)NC(C)C(O)c1ccc(O)cc1` (stereo not drawn) gave a cell count of 697. Besides, the inhibition was 2% (inactive) in [1]; -54.5% (inactive) in test [3]; 10.2% (inactive) in [5]; 8.38% (inactive) and -4.76% (inactive) in [10]; -11.1% (inactive) in test [11]; 12% (inactive) in test [12]. Also, the inhibition of aggregation in [2] was 19.5% (inactive). For the same compound, the figures for the nuclei count in [2] and in [3] were 96.6% and 119%, respectively. In addition, the z-score in test [4] (setting [13]) is -0.115; in [4] (setting [14]), -1.79; in test [4] (setting [15]), -1.46. The fluorescence slope in test [6] was -0.468 (inactive). In test [7], the NADPH fluorescence slope was 4.8e-05 (inactive). The slope in test [8] is 0.00919 (inactive). Further, the call in test [9] was inactive.
